From PubChem
Rows were chosen to be rich in hits. Some 2.2% of all compounds tested hit in one or more screens of this group.
MEKK2wt PB1 HTS = raises or lowers MEK5 binding to wildtype human MEKK2 PB1 domain | Q9Y2U5 | bead flow cytometry, Alexa488-MEK5 binding to MEKK2 WT; actives lie on both sides | binding response (% of control), % at 10 µM | actives 1.1% (n = 290,000); in the data active = binding response below about 67% or above about 130%
MEKK3 PB1 HTS = modulators (inhibitors or enhancers) of MEK5 binding to human MEKK3 PB1 domain; bead-based flow cytometry, Alexa488-MEK5 binding to MEKK3; actives lie on both sides; 0 = blocked by unlabeled MEK5, 100 = vehicle; binding response (% of control), % at 10 µM; actives 1.4% (n = 290,000); AID 1529;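 active = binding response more than 3 SD above or below the average of its plate-row segment, actives on both sides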;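 note: Alexa488 bead fluorescence after subtracting the streptavidin-only scavenger bead signal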
MEKK2 mut-MEK5 = signal of MEK5 binding to mutant human MEKK2 PB1 domain. percent response, % at 10 µM. actives 0.35% (n = 290,000). bead flow cytometry, Alexa488-MEK5 binding to MEKK2 mutant; in the data active = percent response above about 24%, passing the limit was not always enough
VLA-4 inh = inhibition in a human VLA-4 binding assay. inhibition, % (about 7 µM as worked out from the volumes in the protocol). P13612. VLA-4 expressing cells, ligand binding flow cytometry. actives 0.2% (n = 330,000); in the data active = inhibition above about 50%
Target sequence (P13612 whole entry, looked up): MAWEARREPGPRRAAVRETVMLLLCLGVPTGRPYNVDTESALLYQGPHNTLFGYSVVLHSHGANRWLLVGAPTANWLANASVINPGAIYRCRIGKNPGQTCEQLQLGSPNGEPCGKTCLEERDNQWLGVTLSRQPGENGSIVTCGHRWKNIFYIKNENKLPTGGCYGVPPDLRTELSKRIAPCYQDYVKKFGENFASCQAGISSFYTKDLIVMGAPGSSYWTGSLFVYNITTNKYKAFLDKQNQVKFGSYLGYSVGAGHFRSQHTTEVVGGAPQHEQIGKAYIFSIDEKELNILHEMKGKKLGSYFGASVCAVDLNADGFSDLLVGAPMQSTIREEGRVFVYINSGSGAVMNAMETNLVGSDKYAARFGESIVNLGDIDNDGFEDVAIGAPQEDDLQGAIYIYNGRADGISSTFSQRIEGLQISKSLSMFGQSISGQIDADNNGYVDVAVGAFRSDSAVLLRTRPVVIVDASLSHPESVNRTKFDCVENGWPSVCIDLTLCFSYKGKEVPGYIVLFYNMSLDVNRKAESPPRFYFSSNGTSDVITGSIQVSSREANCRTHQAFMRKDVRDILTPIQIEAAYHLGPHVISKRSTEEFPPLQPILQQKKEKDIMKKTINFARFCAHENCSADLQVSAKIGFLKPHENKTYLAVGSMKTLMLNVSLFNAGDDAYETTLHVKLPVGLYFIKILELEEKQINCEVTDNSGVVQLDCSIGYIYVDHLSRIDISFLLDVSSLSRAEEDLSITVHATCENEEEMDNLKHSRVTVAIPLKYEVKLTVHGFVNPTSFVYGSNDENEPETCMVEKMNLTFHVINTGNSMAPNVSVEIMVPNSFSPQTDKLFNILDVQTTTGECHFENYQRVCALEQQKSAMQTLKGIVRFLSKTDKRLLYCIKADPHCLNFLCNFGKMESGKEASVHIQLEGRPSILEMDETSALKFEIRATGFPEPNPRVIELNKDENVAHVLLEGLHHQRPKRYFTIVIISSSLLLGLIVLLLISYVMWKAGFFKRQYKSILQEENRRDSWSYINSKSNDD
Each line names hits and unclear results; the compound was inactive in the other large screens; [ ] = dose if it differs, or a comment.

Cc1cccc(N2CCN(C(=O)c3ccc(NC(=O)C4CCCO4)cc3)CC2C)c1 (configuration not stated)	MEKK2wt PB1 HTS -1.0[inhibitor], MEKK3 PB1 HTS 0.0[inhibitor]
O=S1(=O)N=C(N/N=C/c2cccs2)c2ccccc21	none
NC(N)=N/N=C/c1ccc(OCc2ccccc2)c(OCc2ccccc2)c1	MEKK2wt PB1 HTS 302, MEKK2 mut-MEK5 116
CCN(CC(=O)NCc1ccc(F)cc1)C(=O)c1ccc2c(c1)OCO2	none (no result: MEKK2wt PB1 HTS, MEKK3 PB1 HTS, MEKK2 mut-MEK5)
Cc1cc(C(=O)N2CCN(Cc3ccc4c(c3)OCO4)CC2)on1	none
COc1cccc(/C=C2\SC(=S)N(C(C(=O)O)c3ccccc3)C2=O)c1OC (configuration not stated)	MEKK2wt PB1 HTS -4.0
Cc1ccc2nc(N3C(=O)C(O)=C(C(=O)c4ccc(C)o4)C3c3ccc(O)cc3)sc2c1 (configuration not stated)	none (no result: MEKK2wt PB1 HTS, MEKK3 PB1 HTS, MEKK2 mut-MEK5)
Cc1ccc(N/C=C2/Sc3ccccc3NC2=O)cc1	none
CN(C)c1nc(-c2cn(CCC#N)c3ccccc23)cs1	MEKK2wt PB1 HTS -15
CC(C)C(OC(=O)c1nsc(Cl)c1Cl)C(=O)NC(C)(C)C (configuration not stated)	none
COc1ccc(OC)c(Nc2nc(N)c([N+](=O)[O-])c(N3CCOCC3)n2)c1	none
COc1cccc(NC(=O)NCc2c(-c3ccccc3)noc2C)c1	none
O=[N+]([O-])c1ccc(N/N=C/c2ccc[nH]2)cc1	MEKK2wt PB1 HTS -1.0
C=CCn1c(SCC(=O)Nc2cc3oc4ccccc4c3cc2OC)nnc1-c1cnccn1	MEKK2wt PB1 HTS 140
CCN1CCN(CCCNC(=O)c2ccc3c(c2)NC(=O)/C(=C\c2cccc(C)c2)S3)CC1	MEKK2wt PB1 HTS 165
CCOc1ccc(NC(=O)CN(C)C(=O)Cc2c(C)nc3ccccc3c2C)cc1OCC	none
COc1cccc(C(=O)COc2cccc(NC(=O)c3ccco3)c2)c1	none
COc1ccc(NC(=O)COC(=O)CC2CCCC2)cc1Cl	none (no result: MEKK2wt PB1 HTS, MEKK3 PB1 HTS, MEKK2 mut-MEK5)
COc1ccc(Cl)cc1NC(=O)CCn1c(=O)oc2ccccc21	none
CCCN1CCc2c(sc(NC(=S)NC(=O)c3ccccc3)c2C#N)C1	MEKK2wt PB1 HTS 0.0
CCC(OC(=O)c1nsc(Cl)c1Cl)C(=O)NC(C)(C)C (configuration not stated)	MEKK2wt PB1 HTS 12
Fc1ccc(N2CCN(c3ncnc4c3nnn4Cc3ccccc3Cl)CC2)cc1	MEKK3 PB1 HTS 71[inhibitor]
O=c1c2c(-c3cccs3)csc2ncn1-c1ccccc1	MEKK2wt PB1 HTS 15
COc1ccc(S(=O)(=O)N2CC(O)CC2C(=O)Nc2cccnc2)cc1 (configuration not stated)	none
Cc1cc2cc(CNC(=O)c3ccc(Br)o3)ccc2[nH]1	MEKK2wt PB1 HTS 53[inhibitor]
O=C1CCCN1c1ccc(N2CCCC2=O)cc1	none
O=C(C(=O)N1CCCC1)c1c(-c2ccccc2)[nH]c2ccccc12	none
Cc1ccc(CNC(=O)Cn2cccc2C(=O)c2ccccc2C)cc1	MEKK2wt PB1 HTS -1.0
CCC1CCCCN1CCCNC(=O)Cn1cnc2sc(C)c(S(=O)(=O)N3CC(C)CC(C)C3)c2c1=O (configuration not stated)	MEKK2wt PB1 HTS 135, MEKK2 mut-MEK5 26
Cc1noc(C)c1COc1ccc(C(=O)NCCc2ccc(S(N)(=O)=O)cc2)cc1	none (no result: MEKK2wt PB1 HTS, MEKK3 PB1 HTS, MEKK2 mut-MEK5)
COc1ccc(CCC(C)NCc2ccc(Cl)c(Cl)c2)cc1 (configuration not stated)	none
Cc1[nH]c2ccccc2c1/C=N/NC(=O)c1cccc(Br)c1	MEKK2wt PB1 HTS 42, MEKK2 mut-MEK5 64
O=C(/C=C/c1ccc(F)cc1)NC(=S)Nc1ccccc1	none
O=C(NNC(=O)c1cccnc1SCc1cccc([N+](=O)[O-])c1)c1ccccn1	MEKK3 PB1 HTS 134
Cc1ccc(NC(=S)N/N=C/c2c(C)[nH]c3ccccc23)cc1	MEKK2wt PB1 HTS 38
COc1ccc(-c2c(-c3ccc(OCC(=O)NN)cc3O)n[nH]c2C)cc1OC	none
COCCn1cc(-c2csc(N)n2)c2ccccc21	none
Nc1ccc(S(=O)(=O)Nc2ccc(S(N)(=O)=O)cc2)cc1	none
COc1ccc(NC(=O)CC(Cc2ccccc2)C(=O)O)cc1 (configuration not stated)	none
CCCCC(=O)NC(=S)Nc1nnn(CCC)n1	MEKK3 PB1 HTS 43[inhibitor]
CC(=O)Nc1ccc(NS(=O)(=O)c2cc([N+](=O)[O-])ccc2C)cc1	VLA-4 inh 55
N=c1n(CCN2CCCC2)c2ccccc2n1CC(O)c1ccc(Cl)c(Cl)c1 (configuration not stated)	MEKK2wt PB1 HTS 152
CC(=O)c1ccc(N2CCN(C(=O)c3ccc(NC(=O)C4CCCO4)cc3)CC2)cc1 (configuration not stated)	MEKK3 PB1 HTS 81[inhibitor]
Cc1ccccc1NS(=O)(=O)c1ccc(C(=O)NCC(c2ccco2)N2CCCCC2)cc1 (configuration not stated)	none (no result: MEKK2wt PB1 HTS, MEKK3 PB1 HTS, MEKK2 mut-MEK5)
COc1ccc(C(=O)c2sc(Nc3ccccc3)nc2C)cc1	MEKK2wt PB1 HTS 135
OC(CNc1ccccc1)COc1ccc(OCC(O)CNc2ccccc2)cc1 (configuration not stated)	none
CCc1c(C)nc(SCC(=O)NNC(=O)Cc2ccc(OC)cc2)[nH]c1=O	none
CC1CC(C)CN(CCCNC(=O)c2ccc3c(c2)N(Cc2ccccc2)C(=O)c2ccccc2S3=O)C1 (configuration not stated)	MEKK2wt PB1 HTS 145
Cc1cccc(/C=C2/Sc3ccc(C(=O)NCCCN4CCOCC4)cc3NC2=O)c1	MEKK2wt PB1 HTS 149, MEKK2 mut-MEK5 25
COc1ccc2c(Cl)c(C(=O)N/N=C/c3c(C)[nH]c4ccccc34)sc2c1	MEKK2wt PB1 HTS 48[inhibitor]
Cc1ccc2nc(N3CCN(C(=O)CCCC(=O)O)CC3)nc(-c3ccccc3)c2c1	none
NC(CSCc1cccc(Br)c1)C(=O)O (configuration not stated)	none
Cc1nc2ccc(NC(=O)c3cnc(Cl)c(Cl)c3)cc2s1	none
Cc1ccccc1CC(=O)N1CCCC1	none
CCOCCCNc1nc(C(F)(F)F)nc2c1nnn2Cc1ccccc1Cl	none
Cc1cc2cc(CNC(=O)c3ccc4c(c3)OCO4)ccc2[nH]1	MEKK2wt PB1 HTS -9.0
Cc1[nH]c2ccccc2c1/C=C/C(=O)c1ccccc1	MEKK2wt PB1 HTS 16, MEKK3 PB1 HTS 150, MEKK2 mut-MEK5 180
Cc1ccccc1C(=O)c1cccn1CC(=O)NCc1ccc(Cl)cc1	none
COCCNCC1C(Oc2ccc(Cl)cc2)C(=O)N1c1ccccc1C (configuration not stated)	none
COc1ccc(C(=O)NCCCCNC(=O)c2ccc(OC)c(OC)c2)cc1OC	none
COc1cc2c(cc1NC(=O)CN1C(=O)NC3(CCc4ccccc43)C1=O)oc1ccccc12 (configuration not stated)	MEKK2wt PB1 HTS 10
Cc1ccc(-c2nnc(-c3cc(C)on3)o2)cc1	none
COc1ccc(C(=O)CCC(=O)N2CCN(c3cc(C)ccc3C)CC2)cc1	none
